The full ranking holds about 5,800 sequences; the median of “enrichment r” is about 0.68, and the highest 2% start at about 11. These entries were drawn from the full list.

The source of these data is paper PMC12136788.

To fix the notation:
B1: ENSG00000198589:be:win_4201|CDS|ENSG00000198589|bound_else_gene|NA|bound_elsewhere_windowed (ssRNA)
RNA: GGGAGUUCUACAGUCCGACGAUCGAAGCCUCUGUGACAUUUUUGCAGAGGCUAAUUAGCCUUGUGGAUGUGCUUAUAUUUGCAAGUUCUCUUGGCUUUACUGAAAUUGAAGCUGAAAAAAGUAUGUCAUCUGGAGGAAUUUUGCAACAGAGGAUUGAGCAUCA
B2: chr9:37126384:37126485:+|CDS|ENSG00000147905|unk|total|mutant (ssRNA)
RNA: GGGAGUUCUACAGUCCGACGAUCUAUCGAGAUGAGUCAUCCCGUGAACUGAGUGUUGACCGUGAGGUGGAAUUUCAACUCUACCGCCAAAUUCAUUAUGCCCAAGAUCUUGAUGAUGUCAUCAGGGAGGAAGAGCAUGAAGAACAACAGAGGAUUGAGCAUCA
B3: chr15:52550718:52550819:-|3pUTR|ENSG00000128989|msi1|total|mutant (ssRNA)
RNA: GGGAGUUCUACAGUCCGACGAUCUUUAUAUAAACUUUUUAAAUGCCGAAACUUUUUACUUCCACACUCAGUUUUGGAGACCCCCGAAUAAAAGGCUUCAAUACUCUGCAUUCCAUGCCCUCUGCCACCUGCUUUUUUUUCCCCCAACAGAGGAUUGAGCAUCA
B4: ENSG00000066084:stop:overlap|stop_codon|ENSG00000066084|stop_codon|NA|stop_codon (ssRNA)
RNA: GGGAGUUCUACAGUCCGACGAUCACUGGCAGCCACACAUCUCACCUGCUGGGACAGAACCGGCAUACAUUGAGGGGAAACAAUAGUAAAUGUCUUAGACUUUAAGAAGGAUGCUGGGCUGUGGCACGGCAUGUUUGCGAAUGUCAACAGAGGAUUGAGCAUCA
B5: chrX:150470157:150470258:+|CDS|ENSG00000013619|unk|FALSE|unique (ssRNA)
RNA: GGGAGUUCUACAGUCCGACGAUCUCCAAAUGAGCUAGAUCUUGAGAAGAUACUGGGGACGAAGCCAGAAGAGCCACUGGUUUUAGAUCAUCCCCAGGCAACCCUAAGCACAACUCCCAAGCCUUCGGUUCAGAUGUCACACUUCAACAGAGGAUUGAGCAUCA
B6: chr8:102207567:102207681:-|3pUTR|ENSG00000048392|unk|total|mutant (ssRNA)
RNA: GGGAGUUCUACAGUCCGACGAUCUAUUAAUUGCAAUGAUGUUGUAAUAAAAUACUCUCAUUUCCUUAAAAUAAUUGUGAUUCCCGGUCCCCGGAUCCCGAAUCCGAUCUUUGUAUUUUUAAUGCUCCGGGGAAGAAUAUAAGUCAACAGAGGAUUGAGCAUCA

For this test, the target named is T1, UNK ZnF1-6 (called full-length) (human, UniProt Q9C0B0 30-357).
T1 sequence: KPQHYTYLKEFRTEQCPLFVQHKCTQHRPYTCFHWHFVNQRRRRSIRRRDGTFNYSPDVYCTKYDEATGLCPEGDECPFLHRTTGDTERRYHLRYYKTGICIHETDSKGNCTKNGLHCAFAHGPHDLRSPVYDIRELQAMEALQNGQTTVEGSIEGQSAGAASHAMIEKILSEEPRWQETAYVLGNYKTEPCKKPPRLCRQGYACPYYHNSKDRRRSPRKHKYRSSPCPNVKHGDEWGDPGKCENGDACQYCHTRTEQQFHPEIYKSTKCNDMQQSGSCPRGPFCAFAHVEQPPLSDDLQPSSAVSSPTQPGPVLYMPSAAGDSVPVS
Nature of the test: nsRBNS (natural sequence RNA bind-n-seq); RBNS binding buffer (assumed for nsRBNS): 25 mM Tris pH 7.5, 150 mM KCl, 3 mM MgCl2, 0.01% Triton X-100, 500 ug/ml BSA, 20 U/ml SUPERase-In, 4 C; UNK is unkempt and MSI1 is Musashi-1; names of the RNAs are library labels; protein concentration not given here; high values mean tight binding.
Consider B1, for which the binding signal is 0.355 enrichment R. To B2 belongs 0.413 enrichment R; to B3, 1.03 enrichment R; to B4, 1.59 enrichment R. The same measure for B5: 0.539 enrichment R. The same measure for B6: 0.334 enrichment R.
